ERAP1 HTS inh = inhibitors of human ERAP1 aminopeptidase. recombinant ERAP1, Leu-AMC fluorescence, 60 min. inhibition, % at 10.7 µM. 340,000 tested, 0.15% active. AID 652197;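 active = mean replicate inhibition of at least 30%, or all replicates individually reaching that 30% level; inactive = mean below 30% and not every replicate reaching it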;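 note: 0% = neutral control wells and 100% = L-leucinethiol positive control wells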
PvdQ inh = blocks Pseudomonas aeruginosa PvdQ acylase activity; purified PvdQ acylase, fluorescence plate reader; inhibition, % at 10 µM; 340,000 tested, 0.063% active; in the data active = inhibition above about 30%, passing the limit was not always enough;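 note: 0% = vehicle neutral wells and 100% = reference inhibitor wells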
CFTR F508del cor = CFTR F508del correction in bronchial cells; activity (quench increase), % at 7.58 µM; CFBE cells, YFP halide quenching; stimulated with forskolin plus potentiator P3; % fluorescence drop versus neutral controls; 350,000 tested, 0.36% active;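 active = mean added fluorescence quench of at least 8% versus neutral control, with both replicates also reaching 8%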;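 note: cells transiently co-express mutant CFTR-F508del with the halide-sensitive YFP; corrector assay measuring rescue of mutant channel to the surface after 24 h compound exposure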
ARNT TACC3 PPI = disrupts binding between human ARNT and TACC3; Q9Y6A5; AlphaScreen His-ARNT PAS-B/GST-TACC3 binding, luminescence; TACC3 fragment carries E629A point mutation; inhibition, % at 9.99 µM; 390,000 tested, 0.66% active; AID 623870;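 active = mean inhibition of replicates at least 50% and at least half of replicates each reaching 50%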;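 note: 0% = complete ARNT plus TACC3 wells and 100% = ARNT alone without TACC3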
rRNA inh HTS = inhibitors of bacterial rRNA selective over humanized ribosomes; E. coli WT GFP vs humanized-ribosome RFP mutants, fluorescence, 24 h; hits give low values; DMSO median 0, no signal -100; GFP signal change (wild-type ribosome), % (concentration not given with the values); 350,000 tested, 1.6% active; AID 720706;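 active = significant combined selectivity score with lowered wild-type GFP, culture density cut under 30%, mutant RFP and density less affected; inactive = any of these conditions unmet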
The depositor's hits bear a star. Most compounds without a hit are left out; they make up all but 2.1% or so of the library.

Results for O=C(N[C@@H]1CC[C@@H](CCNS(=O)(=O)c2ccccc2)O[C@@H]1CO)c1cnccn1 ?
ERAP1 HTS inh: -2; CFTR F508del cor: 1; ARNT TACC3 PPI: -2; rRNA inh HTS: 1

How did Cc1cccc(C)c1Nc1nnc(SC/C(O)=C(\C#N)c2nc3ccccc3[nH]2)s1 do in these assays?
ERAP1 HTS inh: -3; PvdQ inh: 4; CFTR F508del cor: 1; ARNT TACC3 PPI: 5; rRNA inh HTS: -34*

How did Cc1nnc(NC(=O)c2ccc(S(=O)(=O)N(C)Cc3ccccc3)cc2)o1 do in these assays?
PvdQ inh: 6; ARNT TACC3 PPI: 46*

What do the screens show for `CC(C)(C)c1ccc(NC(=S)NCc2cccnc2)cc1`?
ERAP1 HTS inh: 0; PvdQ inh: 9; CFTR F508del cor: -2; ARNT TACC3 PPI: 5; rRNA inh HTS: -22*

Results for CCOC(=O)c1sc(NC(=O)CNCc2cccnc2)c(C(=O)OCC)c1C ?
ERAP1 HTS inh: -4; PvdQ inh: -1; CFTR F508del cor: 0; ARNT TACC3 PPI: -1; rRNA inh HTS: 19

How did Cc1cccc(Nc2nnc(SC/C(O)=C(\C#N)c3nc4ccccc4[nH]3)s2)c1C do in these assays?
PvdQ inh: -4; ARNT TACC3 PPI: 1

Results for C[C@H](CO)N1C[C@H](C)[C@@H](CN(C)C(=O)Nc2cccc3ccccc23)Oc2c(NS(C)(=O)=O)cccc2C1=O ?
ERAP1 HTS inh: -4; CFTR F508del cor: 0; rRNA inh HTS: -1

Results for CC(C)C#Cc1ccc2c(c1)O[C@H](CN(C)Cc1cccnc1)[C@@H](C)CN([C@H](C)CO)S2(=O)=O ?
ERAP1 HTS inh: 6; CFTR F508del cor: -8; ARNT TACC3 PPI: 2; rRNA inh HTS: -28

How did COCCN(CCOC)S(=O)(=O)c1ccc(C(=O)Nc2nnc(C)o2)cc1 do in these assays?
PvdQ inh: -15; ARNT TACC3 PPI: 57*

What do the screens show for `C/C=C/c1ccc(C2[C@H]3CNC[C@@H]2N3S(=O)(=O)c2c(C)noc2C)cc1` (stereo not given in full)?
CFTR F508del cor: 1; rRNA inh HTS: 4

What do the screens show for `COc1ccc(NC(=O)N(C)C[C@H]2Oc3c(NS(=O)(=O)c4ccccc4)cccc3C(=O)N([C@H](C)CO)C[C@@H]2C)cc1`?
ERAP1 HTS inh: -1; CFTR F508del cor: -3; rRNA inh HTS: 8

How did O=C(c1cccc(S(=O)(=O)N2CCN(c3ccc(F)cc3)CC2)c1)N1CCCC(C(F)(F)F)C1 (stereo not given) do in these assays?
ERAP1 HTS inh: -2; PvdQ inh: -25; CFTR F508del cor: 10.0*; rRNA inh HTS: 1

How did CCc1nnc(N/N=C/c2cc(Br)c(O)cc2O)n1N do in these assays?
ERAP1 HTS inh: 0; PvdQ inh: -5; ARNT TACC3 PPI: 63*; rRNA inh HTS: -9

How did CC(C)(C)c1nnc(N/N=C/c2cc(Br)ccc2O)n(N)c1=O do in these assays?
PvdQ inh: 1; ARNT TACC3 PPI: 58*

How did CN(CC(=O)Nc1ccccc1Cl)C(=O)c1cccc(S(=O)(=O)N2CCN(c3ccc(F)cc3)CC2)c1 do in these assays?
ERAP1 HTS inh: -1; PvdQ inh: 6; CFTR F508del cor: 3; rRNA inh HTS: -25*

Results for N#C/C(=C(/O)CCl)c1nc2ccccc2[nH]1 ?
ERAP1 HTS inh: 5; PvdQ inh: -2; CFTR F508del cor: 3; ARNT TACC3 PPI: 4; rRNA inh HTS: -16*

Results for C/C=C/c1ccc([C@@H]2[C@@H](CNC(=O)C3CCC3)N(C(=O)NCCC)[C@H]2CO)cc1 ?
CFTR F508del cor: 0; ARNT TACC3 PPI: -1; rRNA inh HTS: -6

What do the screens show for `Cn1c(=O)c(NC2CCCCC2)c2c3c(cccc31)C(=O)c1ccccc1-2`?
ERAP1 HTS inh: -3; PvdQ inh: -5; CFTR F508del cor: 16*; ARNT TACC3 PPI: -45; rRNA inh HTS: 81

What do the screens show for `Cc1ccccc1N1CCN(C2=NC(=O)/C(=C/c3cn[nH]c3-c3ccccc3)S2)CC1`?
ERAP1 HTS inh: -3; PvdQ inh: 15; CFTR F508del cor: 1; ARNT TACC3 PPI: 21*; rRNA inh HTS: 14

What do the screens show for `COCC(=O)N1CC(=O)N2[C@H](CO)[C@@H](c3ccc(-c4cccnc4)cc3)[C@@H]2C1`?
ERAP1 HTS inh: 1; CFTR F508del cor: 0; rRNA inh HTS: 3

How did S=C(NCc1cccnc1)Nc1ccc(Oc2ccc(Cl)cc2)cc1 do in these assays?
ERAP1 HTS inh: -3; PvdQ inh: 0; CFTR F508del cor: -3; ARNT TACC3 PPI: -6; rRNA inh HTS: -26*

How did Cc1ccc(Oc2ccc(S(=O)(=O)N3CCOCC3)cc2C(N)=O)cc1C do in these assays?
ERAP1 HTS inh: -6; PvdQ inh: 16; CFTR F508del cor: -2; ARNT TACC3 PPI: 0; rRNA inh HTS: -23*

How did Cc1noc(C)c1NC(=O)N[C@@H]1CC[C@@H](CC(=O)NCCCN(C)C)O[C@@H]1CO do in these assays?
ERAP1 HTS inh: 0; CFTR F508del cor: 0; ARNT TACC3 PPI: 9; rRNA inh HTS: 0

What do the screens show for `CC1CN(C(=O)c2cccc(S(=O)(=O)N3CCN(c4ccc(F)cc4)CC3)c2)CC(C)O1` (stereo not given)?
ERAP1 HTS inh: 2; PvdQ inh: -9; CFTR F508del cor: 0; ARNT TACC3 PPI: 0; rRNA inh HTS: -5

What do the screens show for `O=C(N[C@@H]1C=C[C@H](CC(=O)N2CCCCC2)O[C@@H]1CO)c1ccccn1`?
ERAP1 HTS inh: -2; CFTR F508del cor: 2; ARNT TACC3 PPI: 17; rRNA inh HTS: 3

What do the screens show for `O=C(C[C@H]1CC[C@H]2[C@@H](COC[C@@H](O)CN2S(=O)(=O)c2ccccc2)O1)NCc1ccc2c(c1)OCO2`?
ERAP1 HTS inh: -1; CFTR F508del cor: 4; ARNT TACC3 PPI: 10; rRNA inh HTS: 1

How did CCCCNC(=O)c1ccc2c(OCC)n(CCCC)nc2c1 do in these assays?
ERAP1 HTS inh: -2; PvdQ inh: -4; CFTR F508del cor: 1; ARNT TACC3 PPI: -2; rRNA inh HTS: 1

What do the screens show for `C[C@@H]1CN([C@@H](C)CO)C(=O)Cc2cc(NC(=O)Cc3cn(C)c4ccccc34)ccc2O[C@@H]1CN(C)C(=O)Nc1ccc(C(F)(F)F)cc1`?
ERAP1 HTS inh: 2; CFTR F508del cor: 1; ARNT TACC3 PPI: -11; rRNA inh HTS: 1

Results for COc1ccc(S(=O)(=O)N(C)C[C@@H]2OCCCC[C@H](C)Oc3ccc(NC(=O)Nc4ccc(F)cc4)cc3C(=O)N([C@H](C)CO)C[C@@H]2C)cc1 ?
ERAP1 HTS inh: 0; CFTR F508del cor: 1; ARNT TACC3 PPI: 4; rRNA inh HTS: 1

How did CCOC(=O)c1sc(NC(=O)CNCc2ccccn2)c(C(=O)OCC)c1C do in these assays?
ERAP1 HTS inh: 2; PvdQ inh: 0; CFTR F508del cor: 5; ARNT TACC3 PPI: 48*; rRNA inh HTS: -24

What do the screens show for `O=C(N/N=C/c1ccc([N+](=O)[O-])o1)c1cc2c(ccc3ccccc32)o1`?
ERAP1 HTS inh: -3; PvdQ inh: -18; CFTR F508del cor: -4; ARNT TACC3 PPI: -9; rRNA inh HTS: -24*

What do the screens show for `Cc1noc(C)c1S(=O)(=O)N(C)C[C@H]1Oc2ccc(NS(=O)(=O)c3ccc(F)cc3)cc2CC(=O)N([C@H](C)CO)C[C@H]1C`?
ERAP1 HTS inh: -10; CFTR F508del cor: -2; rRNA inh HTS: -2

Assay outcomes (PubChem BioAssay)
